Experimental findings from PubChem BioAssay (Tox21) are described below.

Inconclusive results are not listed. Activity calls are given as the source filed them. Unless noted, calls follow the shape of the dose curve; as a rule, active = well fitted curve in the direction sought with a large enough effect in the repeat runs; inconclusive = weak or mixed curves; inactive = no such curve, though single readings can be large; an effect the other way counts as inactive or inconclusive.

Assay [1] is described as follows: qHTS assay to identify small molecule agonists of the sonic hedgehog signaling (Shh) pathway (AID 1259368; calls by dose curve;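 also: NIH/3T3-derived 3T3Gli1-Luc cells carrying a stable Gli1-driven firefly luciferase reporter; series mostly up to about 92 µM; nearly all actives have a fitted effect of over 15% in size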). In outline:
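Mouse fibroblast (NIH/3T3) reporter cells with stably integrated Gli1-Luc were treated 24 hr with compound; firefly luciferase luminescence served as the read-out.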

Assay [2] is described as follows: qHTS assay to identify small molecule antagonists of the sonic hedgehog signaling (Shh) pathway (AID 1259369; calls by dose curve; also: nearly all actives have a fitted effect of over 45% in size; also: potency is read from the fitted curve at half-maximal effect). Put shortly: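 Conditioned medium drives Shh signalling in 3T3Gli1-Luc cells; compounds in DMSO co-applied, 24hr at 37 C, then luciferase luminescence.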
On the technique in general: qHTS replaces the single test concentration by a dilution series.

A short description of assay [3]: qHTS assay to identify small molecule agonists of the estrogen receptor beta (ER-beta) signaling pathway - cell viability counter screen (AID 1259380). Also: nearly all actives have a fitted effect of over 30% in size. In outline: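 Cells used were ER-beta-UAS-bla HEK293T in medium with 2% charcoal-stripped FBS. They were treated for 16 hr at 37C. Viability came from CellTiter-Glo luminescence.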
The target of assay [4] is Androgen receptor (Homo sapiens) (UniProt P10275). Briefly: qHTS assay to identify small molecule agonists of the androgen receptor (AR) signaling pathway in the presence of an antagonist (AID 1259381; calls by dose curve; also: nearly all actives have a fitted effect of over 15% in size). In outline: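 Using human MDA-kb2 cells with an MMTV promoter–luciferase construct (AR and GR response elements), agonist activity is scored under 3.0uM nilutamide (final) co-treatment; 16hr incubation, 37C, luminescence readout via ONE-Glo.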

Assay [5] in a line: qHTS assay to identify small molecule antagonists of the estrogen receptor beta (ER-beta) signaling pathway - cell viability counter screen (AID 1259382). Also: series mostly up to about 92 µM; nearly all actives have a fitted effect of over 55% in size. In outline:
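Agonist-stimulated (1nM E2) ER-beta-UAS-bla HEK293T cells are incubated with library compounds for 16 hr at 37C. Cell viability is then assessed in the reporter-assay wells by adding CellTiter-Glo and reading luminescence after 30 min.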

Assay [6] in a line: qHTS assay to identify small molecule agonists or antagonists of the thyroid stimulating hormone receptor (TSHR) signaling pathway - wild type cell line counter screen (AID 1259384; calls by dose curve). Put shortly: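 Wild-type HEK293 cells were plated 18 h at 37 C/5% CO2, pin-dosed with compound plus Ro20-1724 medium, held 30 min at room temperature, then given cAMP-d2 and anti-cAMP-cryptate; fluorescence was read after 1 h. Fifteen concentrations, triplicate.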

A short description of assay [7]: qHTS assay to identify small molecule agonists of the estrogen receptor alpha (ER-alpha) signaling pathway in the presence of an antagonist - cell viability counter screen (AID 1259386).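 Also: cells exposed to compounds for 22 h at 37 °C before the viability read; nearly all actives have a fitted effect of over 30% in size.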 Also: potency is read from the fitted curve at half-maximal effect. In outline: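 ICI-182,780 at 10.0nM final accompanies the compound titration (15 concentrations, 22hr, 37C) on VM7Luc4E2 cells. The CellTiter-Fluor fluorescence readout runs in the same wells as the luciferase assay.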

For assay [8], the target named is Progesterone receptor (Homo sapiens) (UniProt P06401). The assay can be described thus: qHTS assay to identify small molecule agonists of the progesterone receptor (PR) signaling pathway (AID 1346784; calls by dose curve; also: nearly all actives have a fitted effect of over 30% in size). Put shortly: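 Compounds were tested for PR agonism in HEK 293T cells bearing a beta-lactamase gene under UAS control. Treatment lasted 16 hr at 37C; signal came from fluorescence of a FRET substrate.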

Assay [9] shares this target. Briefly: qHTS assay to identify small molecule antagonists of the progesterone receptor (PR) signaling pathway (AID 1346795; active = well fitted inhibition curve with a large enough effect in the signal ratio in the repeat runs, not every such curve was filed as active; the % refers to the signal ratio). In outline:
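In HEK293T cells bearing the PR-UAS-bla reporter, compound effects on promegestone-driven (1 nM) beta-lactamase expression are assessed after 16 hr using a fluorescent FRET substrate incubated 2 hr at room temperature.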

A short description of assay [10]: qHTS assay to identify small molecule antagonists of the progesterone receptor (PR) signaling pathway - cell viability counter screen (AID 1346798). Also: series mostly up to about 92 µM; nearly all actives have a fitted effect of over 50% in size. Put shortly: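 Following a 4 hr attachment, PR-UAS-bla HEK293T cells in charcoal-stripped FBS medium were exposed to compounds with R5020 for 16 hr; CellTiter-Glo was added and luminescence read after 30 min at room temperature.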

Assay [11] in a line: qHTS assay to identify small molecule agonists of the progesterone receptor (PR) signaling pathway - cell viability counter screen (AID 1346799; calls by dose curve; also: nearly all actives have a fitted effect of over 45% in size). In outline:
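Here, 3,000 PR-UAS-bla HEK293T cells per well were treated with compounds for 16 hr after a 6 hr preincubation at 37C and 5% CO2; cell viability is the CellTiter-Glo luminescence signal.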

Assay [12] can be described thus: qHTS assay to identify small molecule antagonists of the TGF-beta/Smad signaling pathway - cell viability counter screen (AID 1346824). Also: nearly all actives have a fitted effect of over 50% in size. In outline: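 SBE-bla HEK 293T cells were plated overnight at 37 C, then given compounds in DMSO plus TGF-beta1 (added as 0.25 ng/mL solution) for 5 hr. After the bla read, CellTiter-Glo was added to the same wells and luminescence read after 30 min at room temperature.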

Assay [13] can be described thus: qHTS assay to identify small molecule agonists of the TGF-beta/Smad signaling pathway - cell viability counter screen (AID 1346829). Also: top concentration of the series differs between compounds; nearly all actives have a fitted effect of over 45% in size. In outline:
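After overnight seating at 37 C and 5% CO2, reporter cells got compounds for 5 hr and FRET substrate for 2 hr; cell viability then came from CellTiter-Glo luminescence.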

A short description of assay [14]: qHTS assay to identify small molecule agonists of the TGF-beta/Smad signaling pathway (AID 1346859; active = well fitted activation curve with a large enough effect in the signal ratio in the repeat runs, not every such curve was filed as active; the % refers to the signal ratio; also: series mostly up to about 77 µM). Put shortly:
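Each well held 4,000 SBE-bla HEK 293T cells incubated overnight before compound addition; 5 hr later the cleavable FRET substrate went on for 2 hr at room temperature, and fluorescence was read at two emissions.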

The target of assay [15] is Thyrotropin-releasing hormone receptor (Homo sapiens) (UniProt P34981). Briefly: qHTS assay to identify small molecule antagonists of the thyrotropin-releasing hormone receptor (TRHR) signaling pathway (AID 1346877; active = well fitted inhibition curve with a large enough effect in the repeat runs, not every such curve was filed as active; also: potency is read from the fitted curve at half-maximal effect). Put shortly:
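Screening used HEK293 cells engineered with TRHR, with a brief 5 min room-temperature compound exposure preceding addition of TRH to 1 nM. The read-out was kinetic calcium-dye fluorescence, concentration-response from 15 doses in triplicate.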

Assay [16] can be described thus: qHTS assay to identify small molecule agonists of the androgen receptor (AR) signaling pathway in the presence of an antagonist - cell viability counter screen (AID 1259379). Also: nearly all actives have a fitted effect of over 25% in size. Also: potency is read from the fitted curve at half-maximal effect. In outline: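 A CellTiter-Fluor read-out measured viability of MDA-kb2 reporter cells (MMTV promoter with AR and GR response elements). Treatment: nilutamide 3.0uM final with compounds at 15 concentrations, 16 hr, 37C, 0% CO2.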

Assay [17] concerns the target Estrogen receptor beta (Homo sapiens) (UniProt Q92731). The assay can be described thus: qHTS assay to identify small molecule agonists of the estrogen receptor beta (ER-beta) signaling pathway (AID 1259377; active = well fitted activation curve with a large enough effect in the signal ratio in the repeat runs, not every such curve was filed as active; the % refers to the signal ratio). Put shortly: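 Read-out: beta-lactamase FRET fluorescence. Cell line: ER-beta-UAS-bla HEK293T in 2% charcoal-stripped FBS. Exposure: 16 hr at 37C. Substrate step: 2 h at room temperature.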

The target is the same in assay [18]. The assay can be described thus: qHTS assay to identify small molecule antagonists of the estrogen receptor beta (ER-beta) signaling pathway (AID 1259378; active = well fitted inhibition curve with a large enough effect in the signal ratio in the repeat runs, not every such curve was filed as active; the % refers to the signal ratio). In outline: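 ER-beta-UAS-bla HEK293T (GripTite) cells in 2% charcoal-stripped FBS medium were preincubated 6 hr at 37C, dosed with compound, then stimulated with 1 nM E2 (final) for 16 hr; beta-lactamase reporter read by B/G FRET fluorescence after 2 hr substrate loading.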

The target in assay [19] is Thyrotropin receptor (Homo sapiens) (UniProt P16473). Briefly: qHTS assay to identify small molecule antagonists of the thyroid stimulating hormone receptor (TSHR) signaling pathway (AID 1259385; calls by dose curve; also: nearly all actives have a fitted effect of over 20% in size). In outline:
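TSHR-HEK293 cells were plated and held 18 h at 37C/5% CO2, then given compound plus Ro20-1724 and stimulated with TSH at 1.5 ng/mL final. After 30 min at room temperature, cAMP was detected with cAMP-d2/anti-cAMP-cryptate (1 h) by fluorescence.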

The target of assay [20] is Estrogen receptor (Homo sapiens) (UniProt P03372). Briefly: qHTS assay to identify small molecule agonists of the estrogen receptor alpha (ER-alpha) signaling pathway in the presence of an antagonist (AID 1259383; calls by dose curve; also: top concentration of the series differs between compounds; nearly all actives have a fitted effect of over 15% in size). In outline: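 Using VM7Luc4E2 cells seeded 24hr before treatment, antagonist ICI-182,780 (10.0nM final) was added, followed by compounds at 15 concentrations. Plates incubated 22hr; ONE-Glo luminescence quantified reporter activity.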
Estrogen receptor (Homo sapiens), sequence (P03372 whole entry, looked up): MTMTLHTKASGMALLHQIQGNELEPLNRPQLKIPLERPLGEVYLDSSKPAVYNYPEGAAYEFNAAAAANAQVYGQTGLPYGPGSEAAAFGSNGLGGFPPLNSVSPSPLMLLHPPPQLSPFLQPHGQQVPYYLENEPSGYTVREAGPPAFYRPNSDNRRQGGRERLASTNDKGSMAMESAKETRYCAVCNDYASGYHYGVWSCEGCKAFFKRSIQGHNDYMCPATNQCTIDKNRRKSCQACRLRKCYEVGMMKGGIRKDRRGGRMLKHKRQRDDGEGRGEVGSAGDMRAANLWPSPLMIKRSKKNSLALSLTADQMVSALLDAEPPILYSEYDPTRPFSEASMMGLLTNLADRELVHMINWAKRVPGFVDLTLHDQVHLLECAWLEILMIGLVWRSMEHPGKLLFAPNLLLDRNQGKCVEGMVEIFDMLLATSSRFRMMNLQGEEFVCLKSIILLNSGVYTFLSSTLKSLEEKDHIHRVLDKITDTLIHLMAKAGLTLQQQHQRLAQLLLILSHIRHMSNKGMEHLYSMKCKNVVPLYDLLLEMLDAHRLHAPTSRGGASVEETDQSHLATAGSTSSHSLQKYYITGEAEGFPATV

Thyrotropin-releasing hormone receptor (Homo sapiens), sequence (P34981 whole entry, looked up): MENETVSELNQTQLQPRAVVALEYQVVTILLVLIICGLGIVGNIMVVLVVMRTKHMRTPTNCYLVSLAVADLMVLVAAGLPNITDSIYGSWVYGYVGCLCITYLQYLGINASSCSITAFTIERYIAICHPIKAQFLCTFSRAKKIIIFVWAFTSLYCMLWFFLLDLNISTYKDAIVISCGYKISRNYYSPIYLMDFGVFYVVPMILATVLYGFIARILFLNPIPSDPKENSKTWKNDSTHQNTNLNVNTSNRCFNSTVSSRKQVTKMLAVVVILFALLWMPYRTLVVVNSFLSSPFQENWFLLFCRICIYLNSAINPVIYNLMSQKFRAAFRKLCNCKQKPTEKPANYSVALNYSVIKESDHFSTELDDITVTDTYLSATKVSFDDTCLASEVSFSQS
Androgen receptor (Homo sapiens), sequence (P10275 whole entry, looked up): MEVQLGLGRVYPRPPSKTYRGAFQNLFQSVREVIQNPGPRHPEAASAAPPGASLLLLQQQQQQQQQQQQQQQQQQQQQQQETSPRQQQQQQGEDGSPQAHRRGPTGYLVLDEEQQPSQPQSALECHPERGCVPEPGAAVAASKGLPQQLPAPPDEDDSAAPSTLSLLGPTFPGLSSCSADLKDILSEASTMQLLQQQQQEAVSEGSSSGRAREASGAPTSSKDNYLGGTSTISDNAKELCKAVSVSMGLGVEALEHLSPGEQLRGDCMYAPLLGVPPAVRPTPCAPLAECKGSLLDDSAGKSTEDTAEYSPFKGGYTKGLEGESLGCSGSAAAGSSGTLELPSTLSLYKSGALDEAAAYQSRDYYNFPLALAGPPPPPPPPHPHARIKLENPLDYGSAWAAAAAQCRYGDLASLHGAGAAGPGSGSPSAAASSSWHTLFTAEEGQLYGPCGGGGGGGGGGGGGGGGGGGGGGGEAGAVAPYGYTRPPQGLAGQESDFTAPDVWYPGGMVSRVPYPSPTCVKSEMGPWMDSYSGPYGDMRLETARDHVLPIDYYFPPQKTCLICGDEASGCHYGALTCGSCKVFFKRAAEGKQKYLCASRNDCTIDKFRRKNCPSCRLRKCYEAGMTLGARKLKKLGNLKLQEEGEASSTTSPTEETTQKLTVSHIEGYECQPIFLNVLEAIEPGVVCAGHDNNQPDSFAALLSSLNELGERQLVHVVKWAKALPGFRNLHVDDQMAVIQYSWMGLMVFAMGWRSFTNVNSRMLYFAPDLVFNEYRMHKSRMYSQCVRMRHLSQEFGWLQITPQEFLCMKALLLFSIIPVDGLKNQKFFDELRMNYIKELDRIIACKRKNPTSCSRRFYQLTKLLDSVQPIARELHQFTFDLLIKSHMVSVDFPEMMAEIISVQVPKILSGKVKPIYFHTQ
Thyrotropin receptor (Homo sapiens), sequence (P16473 whole entry, looked up): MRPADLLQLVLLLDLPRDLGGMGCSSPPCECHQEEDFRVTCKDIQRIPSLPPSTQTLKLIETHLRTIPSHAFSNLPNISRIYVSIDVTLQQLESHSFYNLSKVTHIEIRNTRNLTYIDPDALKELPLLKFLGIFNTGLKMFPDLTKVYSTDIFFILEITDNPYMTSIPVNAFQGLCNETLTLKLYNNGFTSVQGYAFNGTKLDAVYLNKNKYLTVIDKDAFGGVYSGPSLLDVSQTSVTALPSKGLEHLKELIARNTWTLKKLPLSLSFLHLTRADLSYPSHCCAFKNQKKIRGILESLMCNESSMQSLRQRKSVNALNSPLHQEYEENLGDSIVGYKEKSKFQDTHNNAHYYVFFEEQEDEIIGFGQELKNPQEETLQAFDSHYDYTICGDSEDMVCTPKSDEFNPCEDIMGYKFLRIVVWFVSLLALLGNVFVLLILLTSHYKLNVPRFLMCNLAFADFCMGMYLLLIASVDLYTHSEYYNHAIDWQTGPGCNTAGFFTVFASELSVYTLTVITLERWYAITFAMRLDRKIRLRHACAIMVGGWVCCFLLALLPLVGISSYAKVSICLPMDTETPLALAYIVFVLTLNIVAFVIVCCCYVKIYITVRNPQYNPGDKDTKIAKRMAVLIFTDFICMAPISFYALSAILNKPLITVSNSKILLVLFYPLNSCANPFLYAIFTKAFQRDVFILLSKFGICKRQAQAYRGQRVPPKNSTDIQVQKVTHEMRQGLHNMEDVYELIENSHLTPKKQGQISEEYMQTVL
Estrogen receptor beta (Homo sapiens), sequence (Q92731 whole entry, looked up): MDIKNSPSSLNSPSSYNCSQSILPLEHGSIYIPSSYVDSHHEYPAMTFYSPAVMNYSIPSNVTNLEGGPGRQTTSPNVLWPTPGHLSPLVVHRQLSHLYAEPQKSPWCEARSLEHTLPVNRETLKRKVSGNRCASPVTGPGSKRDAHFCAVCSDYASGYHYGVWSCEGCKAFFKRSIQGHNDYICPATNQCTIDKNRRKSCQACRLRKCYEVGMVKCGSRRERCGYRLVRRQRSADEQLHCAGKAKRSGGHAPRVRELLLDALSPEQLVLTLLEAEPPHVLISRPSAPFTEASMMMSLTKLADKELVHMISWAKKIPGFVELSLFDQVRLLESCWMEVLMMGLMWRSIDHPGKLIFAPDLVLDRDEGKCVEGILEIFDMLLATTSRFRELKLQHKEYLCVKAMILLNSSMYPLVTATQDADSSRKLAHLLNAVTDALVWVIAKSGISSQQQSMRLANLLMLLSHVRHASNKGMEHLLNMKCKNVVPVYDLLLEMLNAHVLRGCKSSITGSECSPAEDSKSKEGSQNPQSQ
Progesterone receptor (Homo sapiens), sequence (P06401 whole entry, looked up): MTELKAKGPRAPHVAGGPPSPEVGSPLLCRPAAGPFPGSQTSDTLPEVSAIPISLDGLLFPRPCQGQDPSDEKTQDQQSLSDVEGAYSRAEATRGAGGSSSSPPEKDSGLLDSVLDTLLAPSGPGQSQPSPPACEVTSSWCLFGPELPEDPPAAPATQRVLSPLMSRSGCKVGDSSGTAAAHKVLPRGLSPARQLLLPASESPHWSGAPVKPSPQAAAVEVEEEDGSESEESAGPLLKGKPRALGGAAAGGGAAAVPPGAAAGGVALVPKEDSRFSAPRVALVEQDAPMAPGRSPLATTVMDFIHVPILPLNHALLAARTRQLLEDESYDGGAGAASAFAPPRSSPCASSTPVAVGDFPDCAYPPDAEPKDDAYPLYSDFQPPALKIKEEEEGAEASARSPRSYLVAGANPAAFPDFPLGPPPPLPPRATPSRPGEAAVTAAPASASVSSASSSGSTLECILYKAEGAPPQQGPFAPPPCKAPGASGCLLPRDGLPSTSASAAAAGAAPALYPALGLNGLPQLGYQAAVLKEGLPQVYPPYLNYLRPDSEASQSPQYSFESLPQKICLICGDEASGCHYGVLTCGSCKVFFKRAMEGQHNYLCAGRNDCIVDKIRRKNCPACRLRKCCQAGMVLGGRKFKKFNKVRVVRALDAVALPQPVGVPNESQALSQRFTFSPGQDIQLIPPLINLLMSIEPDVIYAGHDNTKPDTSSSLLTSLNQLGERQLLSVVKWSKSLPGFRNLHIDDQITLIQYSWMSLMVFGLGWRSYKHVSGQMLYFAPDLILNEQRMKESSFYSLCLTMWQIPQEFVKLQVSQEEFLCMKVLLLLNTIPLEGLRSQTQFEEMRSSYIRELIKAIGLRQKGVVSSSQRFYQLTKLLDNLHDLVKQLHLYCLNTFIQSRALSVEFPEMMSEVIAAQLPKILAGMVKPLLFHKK

In the case of `CCCCN(N=O)C(=N)N[N+](=O)[O-]`, the Potency entry in assay [1], in assay [3], in assay [4], in assay [5], in [7] and in [8] was “inactive” each time. The Potency entry in [9], in assay [10], in [11], in [12], in assay [13] and in [15] was “inactive” throughout. Further, in assay [2], the Potency is 27.9 µM (active). For the same compound, the call in [6] and in assay [14] was inactive.
Regarding `C/C=C/C=O`, the Potency result in assay [1], in assay [2], in assay [16], in assay [5], in assay [7] and in [8] was “inactive” throughout. Also, the Potency entry in assay [9], in assay [10], in assay [11], in assay [12] and in [13] was “inactive” in each case. Moreover, the compound was classed as inactive in [14].
Take `COc1nn(C(=O)NS(=O)(=O)c2ccccc2OC(F)(F)F)c(=O)n1C`: the Potency entry in assay [1], in assay [17], in assay [18], in assay [16], in assay [3] and in assay [5] was “inactive” each time. Besides, the Potency entry in assay [19], in assay [7], in assay [10], in assay [11], in assay [12] and in [13] was “inactive” throughout. Further, in [15], the Potency entry is “inactive”. In addition, the outcome in [6] and in [14] was inactive.
For the compound `O=C(Nc1ccccc1)Nc1cnns1`, the Potency entry in assay [1], in [17], in assay [16], in assay [5], in [20] and in assay [19] was “inactive” in each case. The Potency entry in assay [7], in [12], in assay [13] and in assay [15] was “inactive” each time. Besides, the outcome in assay [6] and in assay [14] was inactive.
`Nc1ccc(N=Nc2ccc(-c3ccc(N=Nc4c(S(=O)(=O)O)cc5cc(S(=O)(=O)O)c(N=Nc6ccccc6)c(O)c5c4N)cc3)cc2)c(N)c1`: the Potency entry in assay [1], in assay [17], in assay [5], in [20], in assay [8] and in assay [9] was “inactive” throughout. The Potency result in [10], in assay [11], in assay [12] and in assay [13] was “inactive” each time. Moreover, the Potency in [16] was 17.6 µM (active); in assay [7], 15.7 µM (active). Also, in assay [14], the outcome was inactive.
Turning to `NCCCNCCCN`, the Potency result in assay [1], in [17], in assay [18], in assay [16], in [4] and in [19] was “inactive” in each case. Moreover, the Potency result in assay [7], in assay [8], in assay [9], in [10], in assay [11] and in assay [12] was “inactive” throughout. In addition, the Potency result in assay [13] and in assay [15] was “inactive” in each case. For the same compound, the compound was classed as inactive in assay [6] and in [14].
`O=C1NCN(c2ccccc2)C12CCN(CCCOc1ccc(F)cc1)CC2`: the Potency result in assay [1], in assay [8], in [10], in assay [11], in [12] and in assay [13] was “inactive” throughout. Further, the compound was classed as inactive in [14]. The Potency in assay [15] is 6.58 µM (active).
For the compound `CN1C(=O)C(O)N=C(c2ccccc2)c2cc(Cl)ccc21` (configuration not stated), the Potency result in assay [1], in [17], in assay [16], in assay [3], in assay [5] and in assay [20] was “inactive” in each case. Besides, the Potency entry in assay [7], in assay [9], in assay [10], in assay [12] and in assay [13] was “inactive” throughout. In addition, in assay [14], the compound was classed as inactive.
On to `C=CC(=O)OCCCCO`, for which the Potency entry in [1], in assay [17], in [18], in [3], in assay [5] and in assay [20] was “inactive” each time. Also, the Potency result in assay [19], in [7], in [8], in assay [9], in assay [10] and in [11] was “inactive” throughout. In addition, the Potency entry in [12], in [13] and in [15] was “inactive” each time. For the same compound, the compound was classed as inactive in assay [6].
Consider `C[C@@H]1CC[C@H]2[C@@H](C)C(=O)O[C@@H]3O[C@@]4(C)CC[C@@H]1[C@]32OO4`, for which the Potency entry in assay [2], in [17], in assay [18], in [16], in [3] and in assay [4] was “inactive” each time. Besides, the Potency entry in assay [5], in [19], in [7], in [8], in assay [9] and in [10] was “inactive” each time. The Potency entry in assay [11], in [12], in assay [13] and in assay [15] was “inactive” in each case. Moreover, the outcome in [6] and in assay [14] was inactive.
